Shown are actives, neighbours in structure and some others; about 13% of the full set was active somewhere.
HCMV antiviral: inhibitors of human cytomegalovirus; HFF cells, HCMV-luciferase reporter, 72 h; hits give low values; activity change, negative = inhibition, % at 57.5 µM; hit rate 4.5% among 410,000; in the data active = activity change below about -60%; inconclusive = no clear call, values can overlap the other calls; inactive = above about -39%
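Cell-based, HFFs, 1000 cells/well, 16 h 37C; cpds in DMSO + HCMV-luc, MOI 1 PFU/cell; 72 h 37C; OneGlo luminescence after 5 min RT; norm. to buffer vs Salinomycin 10uM.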
HCV inh: blocks hepatitis C virus. Huh7.5.1 HCVcc-Cre infection, luciferase reporter, 44 h. Potency, µM (highest dose often 41.8 µM), actives largely listed as inhibitors. hit rate 3.4% among 340,000. AID 651820
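Antiviral activity was scored by luciferase reporter output from cells infected with HCVcc-Cre (~0.5 moi) in presence of compound, 44 h infection period, cells seeded 1,000/well 4 h prior.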
Pf growth 96h: P. falciparum growth inhibition at 96 hours; P. falciparum luciferase reporter growth, 96 h; Potency, µM (titrated, usually from 28.7 µM), actives largely listed as inhibitors; hit rate 6.9% among 320,000; AID 504834
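P. falciparum expressing integrated firefly luciferase grown in erythrocytes (2% hematocrit, 0.05% parasitemia final) with compounds for 96 hours at 37 C, 5% CO2. Growth inhibition read as loss of luminescence after adding luciferase detection reagent.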
Pf growth 48h: inhibits P. falciparum growth in the first generation, 48 h; P. falciparum luciferase growth in erythrocytes, 48 h; Potency, µM (titrated, usually from 28.7 µM), actives largely listed as inhibitors; hit rate 5.9% among 310,000
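Firefly luciferase activity from engineered P. falciparum reports growth; inhibitors lower the luminescent signal. Cultures contained 2% hematocrit erythrocytes at 0.1% final parasitemia.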
A number is an active result; – = inactive; ? = inconclusive; · = no result shown. Unless noted, calls follow the shape of the dose curve; as a rule, active = well fitted inhibition curve with a large enough effect; inconclusive = small, poorly fitted or top-dose-only effect, or another doubt; inactive = no such curve, though single readings can be large or run the other way.

SMILES | HCMV antiviral | HCV inh | Pf growth 96h | Pf growth 48h
Cc1ccc(S(=O)(=O)N(C)C)cc1NC(=S)N1CCN(Cc2ccc3c(c2)OCO3)CC1 | ? | 13µM | – | –
Cc1cccc(NC(=O)COC(=O)c2cc(C)n(C3CC3)c2C)c1 | – | – | ? | 9.28µM
CCOC(=O)N1CCC(NC(=O)c2cc(C(=O)Nc3ccc(OCC)cc3)ccc2CO)CC1 | -67 | – | ? | ·
c1ccc(CCn2nnnc2C(c2cccnc2)N2CCN(c3nc4ccccc4s3)CC2)cc1 (centres undefined) | ? | 25.1µM | – | 13.1µM
CC(=NNC(=S)SCc1ccccc1)c1ccccn1 | -97 | 0.32µM | · | ·
CC(C)(C)c1cc(C(c2cccnc2)N2CCN(CCO)CC2)cc(C(C)(C)C)c1O (centres undefined) | -102.2 | 10µM | – | ·
COc1cc(NC(=O)C2CCC(CNc3c(N4CCC(C)CC4)c(=O)c3=O)CC2)cc(OC)c1 (centres undefined) | – | – | – | ·
CC(C)CNC(=O)CSc1nc(-c2cccs2)cc(C(F)(F)F)n1 | -68.4 | – | – | ?
CCOc1ccc(CC(=O)NCc2ccc3c(c2)CCN3C(=O)c2ccccc2)cc1OCC | – | · | · | ·
COc1ccccc1N1CCN(CC(O)COCCOc2ccc(Br)cc2)CC1 (centres undefined) | ? | ? | 13.1µM | –
O=C(Nc1ccccc1)/C(=C/c1ccccc1)c1ccccc1 | – | ? | 4.1µM | 15µM
CCOC(=O)c1[nH]c(C)c(C(=O)NC2CCCCC2)c1C | – | – | 9.28µM | ·
Cc1ncc(CN2CCCC(C(=O)c3ccc(C(C)(C)C)cc3)C2)s1 (centres undefined) | ? | 11.2µM | ? | ?
COCCCNC(=S)N1CCN(Cc2ccc3c(c2)OCO3)CC1 | -103 | – | – | –
CCOC(=O)N1CCN(C(=O)Cn2nc(-c3ccc(Cl)cc3)ccc2=O)CC1 | – | – | – | –
COC(=O)c1cc(COc2ccc3ccc(=O)oc3c2)c(C)o1 | – | – | – | –
Cn1nnnc1SCCNCc1ccc(OCc2ccccc2Cl)cc1 | -105 | · | · | ·
COc1ccccc1C(CNC(=O)c1cccc(S(=O)(=O)Nc2ccc(C)cc2)c1)N1CCCC1 (centres undefined) | – | – | 15µM | 13µM
CCOC(=O)c1cc2c(=O)n3ccccc3nc2n(Cc2ccco2)c1=NC(=O)c1ccc(C(C)(C)C)cc1 | – | · | · | ·
CCN(CC)c1ccc(-n2c(C)c(C(C)=O)c(C(C)=O)c2C)cc1 | -62.6 | – | ? | ?
Cc1cc(OC(C)C(=O)Nc2cccnc2)ccc1Cl (centres undefined) | – | – | – | ?
N#CC(C#N)=Cc1cccnc1 | – | – | – | –
C=CCN(c1ccccc1)S(=O)(=O)c1cccc(C(=O)NCC(c2ccccc2OC)N2CCCC2)c1 (centres undefined) | – | ? | ? | ?
COC(=O)c1ccc(Cl)cc1NC(=O)NCc1c(-n2cccc2)sc2c1CCCC2 | – | · | · | ·
CCc1ccccc1NC(=O)c1cc(S(=O)(=O)N2CCCC2)c[nH]1 | – | – | ? | –
SMILES | HCMV antiviral | HCV inh | Pf growth 96h | Pf growth 48h
CCNc1nc(OCCNC(C)=O)nc(N(C)C)n1 | – | – | 1.5µM | –
CCCCN1C(Nc2ccccc2)=NC[C@@H]1Cc1ccccc1 | – | – | – | ?
CCN(CC)CCCNC(=O)c1nn(-c2ccc(OC)cc2)c(=O)c2c1c1ccccc1n2C | – | · | · | ·
CC(C)CCOc1cccc(OCC(=O)Nc2ccncc2)c1 | -77 | ? | – | –
Cc1ccc(C(=O)CC2(O)C(=O)N(CN3CCOCC3)c3ccccc32)cc1 (centres undefined) | – | – | – | ?
COc1cc2c(cc1NC(=O)COC(=O)CNC(=O)c1ccccc1)oc1ccccc12 | ? | 10µM | – | –
COc1ccc(S(=O)(=O)NCC(c2ccco2)N2CCOCC2)cc1C (centres undefined) | – | · | · | ·
COc1ccccc1Cc1c(-c2cccc(Br)c2)nc2ccc(C)cn12 | – | · | · | ·
COc1ccc(Cn2nnnc2C(c2ccccc2)N2CCN(C3CCCC3)CC2)cc1 (centres undefined) | – | ? | – | ?
COc1ccc(-c2cc(C)no2)cc1S(=O)(=O)N1CCN(c2ccc(C(C)=O)cc2)CC1 | – | · | · | ·
COc1ccccc1OCCn1cc(/C=N/NC(N)=S)c2ccccc21 | ? | 8.9µM | ? | ?
O=C(Nc1ccc(F)cc1F)N1CCN(C/C=C/c2ccccc2)CC1 | – | ? | ? | ·
Cc1cccn2c(=O)c3cc(C(=O)NCc4ccco4)c(=N)n(CCc4ccccc4)c3nc12 | – | – | 0.59µM | 0.59µM
COc1ccc(-c2cc(C(F)(F)F)nc(SCCC(=O)Nc3cc(C)on3)n2)cc1 | – | ? | · | –
Cc1ccc(/C=C2/NC(=O)N(Cc3ccccc3F)C2=O)o1 | -72 | – | ? | –
COc1ccc2cc3cc(C(=O)NCCN4CCN(c5ccccc5F)CC4)oc3nc2c1 | – | ? | – | ?
O=c1[nH]c(-c2ccncc2)nc2ccccc12 | ? | – | 7.4µM | –
C[C@H](CO)N1C[C@H](C)[C@H](CN(C)C(=O)Nc2ccc(-c3cccs3)cc2)OCc2cnnn2CCCC1=O | -60.7 | · | · | ·

Compound activity: PubChem BioAssay, National Center for Advancing Translational Sciences (NCATS)
